Assay outcomes: PubChem BioAssay, National Center for Advancing Translational Sciences (NCATS)
HCV inh: inhibitors of hepatitis C virus infection; Huh7.5.1 HCVcc-Cre infection, luciferase reporter, 44 h; 340,000 compounds, 3.4% hits; Potency, µM (doses to about 41.8 µM), inactives show top-dose activity change, negative = inhibition, usual class: inhibitors; also: potency is read from the fitted curve at half-maximal effect
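Cells seeded at 1,000/well and cultured 4 h, then compounds added followed by HCVcc-Cre virus (~0.5 moi). After 44 h further culture, luciferase substrate was added, plates held 15 min at room temperature, and luminescence read for 15 sec.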
Vaccinia mCherry: vaccinia inhibition (mCherry reporter). Vaccinia virus mCherry reporter infection, fluorescence. Potency, µM (highest dose often 36.5 µM), for the others: at the highest dose activity change, negative = inhibition, hits mostly inhibitors. 310,000 compounds, 0.63% hits; calls by dose curve; tested in A549 cells; also: potency is read from the fitted curve at half-maximal effect; nearly all actives have a fitted effect of over 35% in size
HCMV inh: blocks human cytomegalovirus replication; activity change, negative = inhibition, % at 57.5 µM; HFF cells, HCMV-luciferase reporter, 72 h; active compounds read low; AID 1259415; 410,000 compounds, 4.5% hits; in the data active = activity change below about -60%; inconclusive = no clear call, values can overlap the other calls; inactive = above about -39%
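Cell-based, HFFs, 1000 cells/well, 16 h 37C; cpds in DMSO + HCMV-luc, MOI 1 PFU/cell; 72 h 37C; OneGlo luminescence after 5 min RT; norm. to buffer vs Salinomycin 10uM.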
FMDV antiviral: foot and mouth disease virus antiviral activity. 410,000 compounds, 1.2% hits. FMDV antiviral cell-based qHTS. Potency, µM (titrated, usually from 57.9 µM), for the others: top-dose activity change, negative = inhibition, actives largely listed as inhibitors; calls by dose curve; tested in HEK293T cells; also: read-out not given here; potency is read from the fitted curve at half-maximal effect; nearly all actives have a fitted effect of over 45% in size
Vaccinia Venus: vaccinia inhibition (Venus reporter). Vaccinia virus Venus reporter expression, fluorescence. Potency, µM (top dose mostly 36.5 µM), inactives show at the highest dose activity change, negative = inhibition, most hits filed as inhibitors. 330,000 compounds, 0.46% hits; calls by dose curve; tested in A549 cells; also: potency is read from the fitted curve at half-maximal effect; nearly all actives have a fitted effect of over 30% in size
FBPA Giardia inh: Giardia lamblia aldolase inhibition; A8B2U2; purified Giardia FBPA; Potency, µM (series often up to 59.6 µM), inactives show top-dose activity, negative = inhibition, actives largely listed as inhibitors; 290,000 compounds, 0.71% hits; AID 2451; also: potency is read from the fitted curve at half-maximal effect; nearly all actives have a fitted effect of over 55% in size
Target sequence (A8B2U2 whole entry, looked up): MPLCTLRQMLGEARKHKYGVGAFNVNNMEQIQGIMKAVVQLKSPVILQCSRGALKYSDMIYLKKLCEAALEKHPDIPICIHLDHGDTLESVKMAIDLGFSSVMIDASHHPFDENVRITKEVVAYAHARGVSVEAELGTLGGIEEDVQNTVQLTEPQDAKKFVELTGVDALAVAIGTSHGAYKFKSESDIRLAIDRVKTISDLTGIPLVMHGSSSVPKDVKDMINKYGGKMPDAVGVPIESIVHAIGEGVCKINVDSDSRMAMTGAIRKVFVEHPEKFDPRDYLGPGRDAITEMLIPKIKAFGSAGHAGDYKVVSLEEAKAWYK
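Giardia FBPA (40 nM reagent) was preincubated 10 min at RT with compound (up to 57.5 uM final), then substrate plus GAPDH/TPI/NAD/arsenate coupling system with diaphorase/resazurin was added; resorufin fluorescence (525/598 nm) was read after 20 min.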
* = called active by the depositor; i = inactive; ? = inconclusive; nt = not tested or not shown. This is a sample that favours compounds with a hit; in the whole collection about 7.5% have one here. Unless noted, calls follow the shape of the dose curve; as a rule, active = well fitted curve in the direction sought with a large enough effect; inconclusive = small, poorly fitted or top-dose-only effect, or another doubt; inactive = no such curve, though single readings can be large; an effect the other way counts as inactive or inconclusive. % is scaled to controls: 0 for no effect and ±100 for the full control effect.

SMILES | HCV inh | Vaccinia mCherry | HCMV inh | FMDV antiviral | Vaccinia Venus | FBPA Giardia inh
O=C1C2C3C=CC(C3)C2C(=O)N1c1ccc(N2CCN(c3ccccn3)CC2)c([N+](=O)[O-])c1 (stereo not given) | 10µM* | nt | -66.0* | ? | nt | -2.3%
C/C(N)=C(/C#N)C(=O)CSc1nc2cc(Cl)ccc2s1 | 8.91µM* | -6.8% | -20.5 | -26.8% | -20.9% | -0.4%
CCc1ccc(C(=O)COC(=O)c2n[nH]c3ccccc23)cc1 | -18.6% | -4.3% | -65.2* | -9.0% | -10.6% | 0.3%
CCS(=O)(=O)c1ccc2oc(SCC(=O)NCCc3ccc(F)cc3)nc2c1 | -22.6% | -16.5% | ? | ? | -12.1% | 7.5%
CC(C)CC(=O)Nc1ccccc1OCc1cc(=O)n2ccccc2n1 | nt | -10.8% | 22.4 | 13.6% | -21.9% | nt
O=C(/C=C/c1ccco1)NCCc1ccc(F)cc1 | -19.5% | ? | -77.7* | 22.0% | -8.9% | -13.4%
CCCc1nc2ccc(C)cn2c1Cc1ccsc1 | nt | i | 79.3 | 33.7% | -14.9% | nt
O=[N+]([O-])c1ccc(N2CCN(Cc3ccccc3)CC2)c2c1no[n+]2[O-] | nt | ? | 53.1 | 28.2µM* | 4.1% | nt
O=C(Cn1c(=O)n(-c2ccccc2Cl)c(=O)c2sc3ccccc3c21)NC1CCCC1 | nt | -10.2% | 11.9 | -11.9% | -9.2% | nt
CCCCC(=O)Nc1ccc2c(c1)nc(CCN1CCN(c3ccccn3)CC1)n2C | -5.7% | nt | -81.5* | -7.2% | nt | 0.6%
COC(=O)c1cc(OC)c(OC)cc1NC(=O)c1cccc(C)c1 | ? | i | ? | -13.2% | 0.0% | 4.8%
O=C(COC(=O)c1ccc(Cl)cc1O)NCCN1C(=O)CSC1=O | 12.8% | nt | -25.0 | -10.4% | nt | -0.5%
CN(C)CCCOc1ccc(C(C)(C)c2ccccc2)cc1 | 11.2µM* | nt | -33.2 | -14.9% | nt | ?
COc1ccc(NC(=O)Cn2c(=O)oc3cc(S(=O)(=O)N4CCC(C)CC4)ccc32)c(OC)c1 | nt | -18.4% | -35.2 | ? | -18.1% | nt
COc1cc2ccccc2cc1C(=O)Nc1ccc(O)cc1 | ? | ? | 69.0 | 28.5% | ? | -10.7%
CCCc1cc(C(N)=O)c(NC(=O)c2cc(C)on2)s1 | ? | nt | 15.2 | 10.9% | nt | -9.6%
COc1cccc2c1C(=O)c1c(O)c3c(c(O)c1C2=O)C[C@](O)(C(C)=O)C[C@H]3O[C@@H]1C[C@@H](N)[C@@H](O)[C@@H](C)O1 | 8.91µM* | 43.5% | -100.0* | -3.6% | 480.5% | nt
O=C(c1cccs1)N1CCN(c2nc3ccccc3s2)CC1 | -12.3% | nt | -36.1 | ? | nt | 6.9%
COc1cc(/C=N/NC(=O)CN2CCCCC2)ccc1OCc1ccc(Br)cc1 | 10µM* | -8.6% | -13.6 | -2.8% | -11.4% | 2.0%
CCS(=O)(=O)c1nc(S(=O)(=O)c2ccc(C)cc2)c(NCCCOC)s1 | nt | -13.0% | -11.7 | -1.8% | -5.9% | nt
Brc1ccc(-c2noc3c2-c2nc(-c4ccccc4)sc2CC3)cc1 | 8.7% | -11.8% | 2.8 | -12.7% | -6.2% | nt
Cc1cc(C)cc(NC(=O)Cn2c(=O)oc3cc(S(=O)(=O)N4CCC(C)CC4)ccc32)c1 | -22.4% | ? | -68.5* | -21.9% | ? | 9.9%
CCCCNC(=O)C(c1ccc(OCC(=O)OC)c(C(=O)OC)c1)N(CCc1ccccc1)C(=O)CCCCCN1C(=O)NC(c2ccc(-c3ccccc3)cc2)C(C(=O)OCc2ccccc2)=C1C (stereo not given) | nt | nt | nt | nt | nt | 3.8%
S=c1[nH]nc(Cc2ccc(Br)cc2)n1/N=C/c1ccc(Cl)cc1 | 9.6% | -11.1% | -66.7* | -19.6% | 3.4% | -1.2%
O=C(c1ccco1)N1CCN(c2ncnc3c(-c4ccccc4)nsc23)CC1 | 22.4µM* | nt | 118.7 | 5.2% | nt | -2.5%
CC(=O)n1cc(N(C(=O)CCl)c2ccc(Cl)cc2)c2ccccc21 | 3.55µM* | nt | nt | 11.2µM* | nt | -9.0%
COc1cccc(CSc2nc3n(n2)C(CC(C)C)C(C(=O)Nc2ccccc2OC)=C(C)N3)c1 (stereo not given) | nt | -18.5% | -69.5* | -25.9% | -22.2% | nt
CC(C)Cn1nc(NS(=O)(=O)c2ccccc2)c2cc3ccccc3nc21 | 0.8% | nt | 8.4 | 41.0% | nt | 12.7%
COC(=O)C12OCC34C(CC5C(C)=C(O)C(=O)CC5(C)C3C(O)C1O)OC(=O)C(OC(=O)/C=C(\C)C(C)C)C24 (stereo not given) | ? | ? | -98.4* | -31.3% | 1.26µM* | nt
